What all share (test): log2 ratio of Biotin-Ahx-Ub-VS probe labelling (fragment/DMSO); higher = less target engagement (more negative = stronger competition), active = hit call of the paper (q ≤ 0.05, log2 ratio ≤ -1)
Details in all cases: compound concentration: 200 uM; treatment time: 3 h

One test addresses T1, USP42 (UniProt Q9H9J4).
T1 sequence (whole entry): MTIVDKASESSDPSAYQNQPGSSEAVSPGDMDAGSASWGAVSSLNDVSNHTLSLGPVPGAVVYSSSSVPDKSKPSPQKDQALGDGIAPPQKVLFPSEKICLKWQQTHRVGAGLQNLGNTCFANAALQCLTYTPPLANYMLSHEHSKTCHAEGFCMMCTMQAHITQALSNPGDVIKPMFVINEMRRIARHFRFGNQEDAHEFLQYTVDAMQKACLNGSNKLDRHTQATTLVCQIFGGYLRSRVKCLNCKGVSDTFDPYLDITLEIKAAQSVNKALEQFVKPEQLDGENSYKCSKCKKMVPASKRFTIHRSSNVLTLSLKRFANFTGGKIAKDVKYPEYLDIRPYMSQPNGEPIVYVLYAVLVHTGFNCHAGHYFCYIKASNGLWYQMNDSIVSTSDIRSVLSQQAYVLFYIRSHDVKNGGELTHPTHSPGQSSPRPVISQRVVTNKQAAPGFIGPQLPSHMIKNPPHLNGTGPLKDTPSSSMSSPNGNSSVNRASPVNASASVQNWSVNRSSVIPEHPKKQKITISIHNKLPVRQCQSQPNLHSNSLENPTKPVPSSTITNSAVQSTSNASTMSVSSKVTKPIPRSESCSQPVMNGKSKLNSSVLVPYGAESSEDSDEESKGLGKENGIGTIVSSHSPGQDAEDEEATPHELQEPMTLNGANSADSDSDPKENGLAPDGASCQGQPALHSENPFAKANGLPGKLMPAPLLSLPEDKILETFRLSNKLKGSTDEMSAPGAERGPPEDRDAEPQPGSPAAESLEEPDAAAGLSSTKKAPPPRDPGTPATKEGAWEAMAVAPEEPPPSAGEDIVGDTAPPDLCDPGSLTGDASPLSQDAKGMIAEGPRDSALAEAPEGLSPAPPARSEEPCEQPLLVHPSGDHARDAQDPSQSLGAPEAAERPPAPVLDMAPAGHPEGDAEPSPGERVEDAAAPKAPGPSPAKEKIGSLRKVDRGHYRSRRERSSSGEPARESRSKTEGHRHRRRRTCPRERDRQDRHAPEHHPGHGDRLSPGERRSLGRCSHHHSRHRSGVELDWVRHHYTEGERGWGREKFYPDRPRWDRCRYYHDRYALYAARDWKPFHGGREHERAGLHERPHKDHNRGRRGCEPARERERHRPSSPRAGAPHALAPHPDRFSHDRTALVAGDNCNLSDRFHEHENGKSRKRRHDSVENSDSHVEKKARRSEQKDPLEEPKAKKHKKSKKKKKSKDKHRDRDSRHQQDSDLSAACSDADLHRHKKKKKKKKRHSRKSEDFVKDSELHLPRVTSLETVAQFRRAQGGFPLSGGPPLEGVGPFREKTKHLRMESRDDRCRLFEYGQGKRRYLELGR
Put shortly:
(§1)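 Lysate from HEK293T cells, 495 µg per sample in Tris/CHAPS/IGEPAL buffer with protease inhibitors, was treated for 3 h in triplicate with fragment at 200 µM or vehicle. Biotin-Ahx-Ub-VS was next added at 0.5 µM final for 1 h. The labelled DUBs were enriched with NeutrAvidin, digested with LysC and trypsin, and run by diaPASEF LC-MS/MS, with values given as average log2 fragment/vehicle ratios by unpaired t-test on global-median-normalised Spectronaut quantities of proteins with ≥2 unique peptides.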

The target of the next test is USP46 (UniProt P62068). In a few lines: as §1
Chain of USP46 (P62068 whole entry): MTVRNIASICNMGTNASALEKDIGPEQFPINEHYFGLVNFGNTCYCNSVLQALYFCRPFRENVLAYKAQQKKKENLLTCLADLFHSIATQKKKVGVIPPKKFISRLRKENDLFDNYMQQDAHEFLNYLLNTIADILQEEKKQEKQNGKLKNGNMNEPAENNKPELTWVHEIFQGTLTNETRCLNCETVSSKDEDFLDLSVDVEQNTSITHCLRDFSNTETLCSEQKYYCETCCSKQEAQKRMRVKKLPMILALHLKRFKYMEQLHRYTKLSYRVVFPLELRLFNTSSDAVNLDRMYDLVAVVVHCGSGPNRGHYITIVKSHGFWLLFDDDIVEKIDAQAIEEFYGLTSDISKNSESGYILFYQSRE
The next test has as its target T2, USP47 (UniProt Q96K76).
T2 sequence (whole entry): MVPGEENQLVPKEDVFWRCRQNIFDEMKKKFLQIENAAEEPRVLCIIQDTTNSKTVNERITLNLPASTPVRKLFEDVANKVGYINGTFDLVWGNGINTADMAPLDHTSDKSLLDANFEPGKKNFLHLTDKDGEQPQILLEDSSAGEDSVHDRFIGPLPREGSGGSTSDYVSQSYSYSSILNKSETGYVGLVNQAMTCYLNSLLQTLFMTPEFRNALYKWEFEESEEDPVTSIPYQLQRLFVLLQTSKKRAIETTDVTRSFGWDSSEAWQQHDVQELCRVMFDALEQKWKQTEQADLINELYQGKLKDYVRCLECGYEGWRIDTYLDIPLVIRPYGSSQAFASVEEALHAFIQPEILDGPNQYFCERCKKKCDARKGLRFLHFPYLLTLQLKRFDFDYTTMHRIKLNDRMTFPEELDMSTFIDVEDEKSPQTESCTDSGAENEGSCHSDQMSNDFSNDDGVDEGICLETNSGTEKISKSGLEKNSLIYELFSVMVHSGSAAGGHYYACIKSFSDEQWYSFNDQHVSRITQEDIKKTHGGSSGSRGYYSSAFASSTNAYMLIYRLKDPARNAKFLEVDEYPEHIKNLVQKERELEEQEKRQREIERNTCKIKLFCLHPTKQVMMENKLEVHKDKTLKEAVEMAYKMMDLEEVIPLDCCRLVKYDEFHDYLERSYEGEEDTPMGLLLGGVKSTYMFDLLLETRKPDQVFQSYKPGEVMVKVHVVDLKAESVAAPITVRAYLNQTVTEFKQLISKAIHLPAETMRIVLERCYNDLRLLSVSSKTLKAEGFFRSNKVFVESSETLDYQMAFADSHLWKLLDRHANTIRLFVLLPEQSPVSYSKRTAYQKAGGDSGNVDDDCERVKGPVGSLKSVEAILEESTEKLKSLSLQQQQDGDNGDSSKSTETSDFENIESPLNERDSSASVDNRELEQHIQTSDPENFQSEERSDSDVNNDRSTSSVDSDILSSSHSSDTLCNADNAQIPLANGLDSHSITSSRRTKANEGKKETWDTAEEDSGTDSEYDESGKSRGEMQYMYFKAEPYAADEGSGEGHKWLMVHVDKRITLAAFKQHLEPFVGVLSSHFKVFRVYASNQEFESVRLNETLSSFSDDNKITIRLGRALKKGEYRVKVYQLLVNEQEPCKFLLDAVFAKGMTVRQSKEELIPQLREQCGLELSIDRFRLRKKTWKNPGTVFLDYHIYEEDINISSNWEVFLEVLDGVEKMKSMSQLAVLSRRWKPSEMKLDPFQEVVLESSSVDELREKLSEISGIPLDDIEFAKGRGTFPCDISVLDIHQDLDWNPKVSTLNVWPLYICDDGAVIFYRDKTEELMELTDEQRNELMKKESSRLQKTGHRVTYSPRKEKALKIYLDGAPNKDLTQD
Put shortly: as §1

The target of another test is T3, USP48 (UniProt Q86UV5).
T3 sequence (whole entry): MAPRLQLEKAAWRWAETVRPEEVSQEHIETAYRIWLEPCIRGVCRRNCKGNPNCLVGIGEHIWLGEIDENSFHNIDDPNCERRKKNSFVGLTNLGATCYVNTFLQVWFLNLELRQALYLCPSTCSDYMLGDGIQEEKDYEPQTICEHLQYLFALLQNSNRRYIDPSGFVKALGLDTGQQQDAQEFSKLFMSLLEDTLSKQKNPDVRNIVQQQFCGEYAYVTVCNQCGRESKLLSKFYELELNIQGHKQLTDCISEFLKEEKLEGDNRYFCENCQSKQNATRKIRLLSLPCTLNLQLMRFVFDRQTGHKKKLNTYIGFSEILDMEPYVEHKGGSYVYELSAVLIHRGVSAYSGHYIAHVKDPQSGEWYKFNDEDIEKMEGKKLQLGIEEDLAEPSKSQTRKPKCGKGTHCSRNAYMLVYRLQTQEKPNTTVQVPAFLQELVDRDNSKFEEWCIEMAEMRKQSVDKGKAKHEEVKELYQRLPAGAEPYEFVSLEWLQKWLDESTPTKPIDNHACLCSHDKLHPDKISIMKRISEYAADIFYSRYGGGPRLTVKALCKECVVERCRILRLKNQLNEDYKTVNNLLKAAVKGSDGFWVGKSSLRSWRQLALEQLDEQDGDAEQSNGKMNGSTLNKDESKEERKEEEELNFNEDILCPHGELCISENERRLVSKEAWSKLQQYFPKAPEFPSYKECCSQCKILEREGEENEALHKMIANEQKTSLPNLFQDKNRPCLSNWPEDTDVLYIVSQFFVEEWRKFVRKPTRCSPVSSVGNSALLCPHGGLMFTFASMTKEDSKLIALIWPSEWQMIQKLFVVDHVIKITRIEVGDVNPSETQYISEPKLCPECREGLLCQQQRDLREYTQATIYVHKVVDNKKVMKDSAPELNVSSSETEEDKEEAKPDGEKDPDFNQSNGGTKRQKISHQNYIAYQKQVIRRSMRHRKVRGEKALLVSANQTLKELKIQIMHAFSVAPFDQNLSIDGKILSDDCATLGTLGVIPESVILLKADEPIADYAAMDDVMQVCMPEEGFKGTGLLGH
Put shortly:
as §1

Another test concerns the target T4, USP5 (UniProt P45974).
T4 sequence (whole entry): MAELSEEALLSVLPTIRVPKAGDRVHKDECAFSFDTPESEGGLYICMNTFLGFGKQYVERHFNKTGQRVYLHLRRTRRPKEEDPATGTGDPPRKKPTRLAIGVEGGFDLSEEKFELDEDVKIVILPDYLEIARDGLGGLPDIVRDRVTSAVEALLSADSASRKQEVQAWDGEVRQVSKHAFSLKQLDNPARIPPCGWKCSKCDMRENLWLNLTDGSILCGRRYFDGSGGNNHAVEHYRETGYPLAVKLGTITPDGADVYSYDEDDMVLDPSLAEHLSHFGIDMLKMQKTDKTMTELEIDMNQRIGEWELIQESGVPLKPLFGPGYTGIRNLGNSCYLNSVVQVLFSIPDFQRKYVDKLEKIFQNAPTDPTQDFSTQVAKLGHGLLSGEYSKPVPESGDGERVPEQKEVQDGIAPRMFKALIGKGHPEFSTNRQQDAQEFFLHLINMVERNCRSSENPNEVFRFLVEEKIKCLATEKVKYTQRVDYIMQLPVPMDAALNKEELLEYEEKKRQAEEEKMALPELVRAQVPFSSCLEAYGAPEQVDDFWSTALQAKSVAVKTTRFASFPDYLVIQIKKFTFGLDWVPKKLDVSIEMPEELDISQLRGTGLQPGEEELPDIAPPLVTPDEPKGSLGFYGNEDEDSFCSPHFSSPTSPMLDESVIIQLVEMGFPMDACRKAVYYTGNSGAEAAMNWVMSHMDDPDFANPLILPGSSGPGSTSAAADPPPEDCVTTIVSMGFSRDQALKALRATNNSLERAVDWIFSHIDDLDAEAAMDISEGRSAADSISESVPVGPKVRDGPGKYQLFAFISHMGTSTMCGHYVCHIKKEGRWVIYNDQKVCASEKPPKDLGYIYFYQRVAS
In a few lines:
as §1

The target in a further test is USP54 (UniProt Q70EL1). Put shortly: as §1
The next test deals with USP7 (UniProt Q93009). Put shortly:
as §1

For another test, the target named is T5, USP8 (UniProt P40818).
T5 sequence (whole entry): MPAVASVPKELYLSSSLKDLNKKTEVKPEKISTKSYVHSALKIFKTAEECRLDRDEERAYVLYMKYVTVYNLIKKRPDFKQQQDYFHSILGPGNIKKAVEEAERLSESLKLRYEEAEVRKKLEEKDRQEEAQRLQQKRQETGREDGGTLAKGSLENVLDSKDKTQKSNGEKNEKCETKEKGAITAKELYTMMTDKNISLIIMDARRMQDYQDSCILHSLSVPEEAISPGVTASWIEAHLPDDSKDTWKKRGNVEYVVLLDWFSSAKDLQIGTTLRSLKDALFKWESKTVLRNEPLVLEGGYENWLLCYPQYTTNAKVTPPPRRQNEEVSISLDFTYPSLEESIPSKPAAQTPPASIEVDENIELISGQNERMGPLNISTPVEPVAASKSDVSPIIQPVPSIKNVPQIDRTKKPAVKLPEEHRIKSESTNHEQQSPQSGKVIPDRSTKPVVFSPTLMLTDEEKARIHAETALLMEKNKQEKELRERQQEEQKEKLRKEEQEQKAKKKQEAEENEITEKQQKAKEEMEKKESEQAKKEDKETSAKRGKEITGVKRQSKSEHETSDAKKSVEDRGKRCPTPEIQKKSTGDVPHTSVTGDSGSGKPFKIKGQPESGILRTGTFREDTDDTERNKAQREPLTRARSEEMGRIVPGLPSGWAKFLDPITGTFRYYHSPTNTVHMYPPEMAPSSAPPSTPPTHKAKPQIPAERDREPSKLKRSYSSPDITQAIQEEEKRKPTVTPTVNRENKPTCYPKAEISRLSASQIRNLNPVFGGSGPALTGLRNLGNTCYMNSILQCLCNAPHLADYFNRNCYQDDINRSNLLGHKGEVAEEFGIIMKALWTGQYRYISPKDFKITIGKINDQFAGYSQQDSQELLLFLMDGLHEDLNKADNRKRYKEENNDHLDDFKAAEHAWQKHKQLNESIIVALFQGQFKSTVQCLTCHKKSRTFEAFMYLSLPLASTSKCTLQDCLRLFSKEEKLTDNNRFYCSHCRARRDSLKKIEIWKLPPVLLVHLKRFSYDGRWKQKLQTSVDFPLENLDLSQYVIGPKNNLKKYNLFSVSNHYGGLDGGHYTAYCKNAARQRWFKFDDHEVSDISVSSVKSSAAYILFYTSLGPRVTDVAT
In a few lines:
as §1

The target of the next test is USP9X (UniProt Q93008). Put shortly:
as §1

The target in another test is UniProt O00487. Put shortly: as §1
Chain of UniProt O00487 (O00487 whole entry): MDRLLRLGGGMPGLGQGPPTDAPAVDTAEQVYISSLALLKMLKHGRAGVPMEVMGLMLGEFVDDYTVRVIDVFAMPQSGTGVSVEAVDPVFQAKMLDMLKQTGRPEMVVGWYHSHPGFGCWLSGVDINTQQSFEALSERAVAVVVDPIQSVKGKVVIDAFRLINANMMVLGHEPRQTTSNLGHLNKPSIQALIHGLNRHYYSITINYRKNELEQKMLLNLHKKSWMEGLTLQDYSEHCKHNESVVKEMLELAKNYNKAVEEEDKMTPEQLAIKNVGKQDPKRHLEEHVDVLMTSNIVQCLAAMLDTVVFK

The structures appear in SMILES notation. Values without a mark were called inactive.

Chain of USP7 (Q93009 whole entry, looked up): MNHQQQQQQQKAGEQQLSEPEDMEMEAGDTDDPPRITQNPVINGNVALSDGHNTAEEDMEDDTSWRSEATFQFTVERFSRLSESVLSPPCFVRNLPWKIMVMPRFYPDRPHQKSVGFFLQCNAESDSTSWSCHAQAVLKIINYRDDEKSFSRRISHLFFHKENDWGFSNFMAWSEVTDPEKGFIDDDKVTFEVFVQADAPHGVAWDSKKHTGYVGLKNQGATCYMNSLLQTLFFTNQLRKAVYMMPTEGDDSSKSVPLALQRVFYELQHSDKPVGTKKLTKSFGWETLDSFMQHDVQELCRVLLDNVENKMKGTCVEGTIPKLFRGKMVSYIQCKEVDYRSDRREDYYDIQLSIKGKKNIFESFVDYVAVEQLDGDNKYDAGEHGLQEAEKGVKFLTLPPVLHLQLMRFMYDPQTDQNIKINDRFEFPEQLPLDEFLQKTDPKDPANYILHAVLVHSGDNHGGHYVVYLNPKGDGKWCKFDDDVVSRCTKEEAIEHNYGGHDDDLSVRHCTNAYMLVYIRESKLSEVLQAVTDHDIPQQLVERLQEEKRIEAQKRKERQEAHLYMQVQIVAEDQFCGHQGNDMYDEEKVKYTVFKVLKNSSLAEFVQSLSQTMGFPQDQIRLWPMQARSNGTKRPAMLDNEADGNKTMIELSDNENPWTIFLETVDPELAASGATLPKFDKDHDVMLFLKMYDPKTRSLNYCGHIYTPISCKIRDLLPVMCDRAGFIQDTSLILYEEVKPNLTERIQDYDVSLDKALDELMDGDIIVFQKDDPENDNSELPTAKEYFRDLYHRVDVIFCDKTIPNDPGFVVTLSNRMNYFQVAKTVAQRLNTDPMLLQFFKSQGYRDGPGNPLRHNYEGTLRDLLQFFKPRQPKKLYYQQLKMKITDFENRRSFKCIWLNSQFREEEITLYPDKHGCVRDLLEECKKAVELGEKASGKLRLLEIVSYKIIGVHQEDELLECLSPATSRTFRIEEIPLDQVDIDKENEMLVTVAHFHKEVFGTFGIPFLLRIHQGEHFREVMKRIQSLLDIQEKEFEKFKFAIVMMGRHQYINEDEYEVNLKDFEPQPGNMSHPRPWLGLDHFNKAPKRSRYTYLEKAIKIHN
Chain of USP9X (Q93008 whole entry): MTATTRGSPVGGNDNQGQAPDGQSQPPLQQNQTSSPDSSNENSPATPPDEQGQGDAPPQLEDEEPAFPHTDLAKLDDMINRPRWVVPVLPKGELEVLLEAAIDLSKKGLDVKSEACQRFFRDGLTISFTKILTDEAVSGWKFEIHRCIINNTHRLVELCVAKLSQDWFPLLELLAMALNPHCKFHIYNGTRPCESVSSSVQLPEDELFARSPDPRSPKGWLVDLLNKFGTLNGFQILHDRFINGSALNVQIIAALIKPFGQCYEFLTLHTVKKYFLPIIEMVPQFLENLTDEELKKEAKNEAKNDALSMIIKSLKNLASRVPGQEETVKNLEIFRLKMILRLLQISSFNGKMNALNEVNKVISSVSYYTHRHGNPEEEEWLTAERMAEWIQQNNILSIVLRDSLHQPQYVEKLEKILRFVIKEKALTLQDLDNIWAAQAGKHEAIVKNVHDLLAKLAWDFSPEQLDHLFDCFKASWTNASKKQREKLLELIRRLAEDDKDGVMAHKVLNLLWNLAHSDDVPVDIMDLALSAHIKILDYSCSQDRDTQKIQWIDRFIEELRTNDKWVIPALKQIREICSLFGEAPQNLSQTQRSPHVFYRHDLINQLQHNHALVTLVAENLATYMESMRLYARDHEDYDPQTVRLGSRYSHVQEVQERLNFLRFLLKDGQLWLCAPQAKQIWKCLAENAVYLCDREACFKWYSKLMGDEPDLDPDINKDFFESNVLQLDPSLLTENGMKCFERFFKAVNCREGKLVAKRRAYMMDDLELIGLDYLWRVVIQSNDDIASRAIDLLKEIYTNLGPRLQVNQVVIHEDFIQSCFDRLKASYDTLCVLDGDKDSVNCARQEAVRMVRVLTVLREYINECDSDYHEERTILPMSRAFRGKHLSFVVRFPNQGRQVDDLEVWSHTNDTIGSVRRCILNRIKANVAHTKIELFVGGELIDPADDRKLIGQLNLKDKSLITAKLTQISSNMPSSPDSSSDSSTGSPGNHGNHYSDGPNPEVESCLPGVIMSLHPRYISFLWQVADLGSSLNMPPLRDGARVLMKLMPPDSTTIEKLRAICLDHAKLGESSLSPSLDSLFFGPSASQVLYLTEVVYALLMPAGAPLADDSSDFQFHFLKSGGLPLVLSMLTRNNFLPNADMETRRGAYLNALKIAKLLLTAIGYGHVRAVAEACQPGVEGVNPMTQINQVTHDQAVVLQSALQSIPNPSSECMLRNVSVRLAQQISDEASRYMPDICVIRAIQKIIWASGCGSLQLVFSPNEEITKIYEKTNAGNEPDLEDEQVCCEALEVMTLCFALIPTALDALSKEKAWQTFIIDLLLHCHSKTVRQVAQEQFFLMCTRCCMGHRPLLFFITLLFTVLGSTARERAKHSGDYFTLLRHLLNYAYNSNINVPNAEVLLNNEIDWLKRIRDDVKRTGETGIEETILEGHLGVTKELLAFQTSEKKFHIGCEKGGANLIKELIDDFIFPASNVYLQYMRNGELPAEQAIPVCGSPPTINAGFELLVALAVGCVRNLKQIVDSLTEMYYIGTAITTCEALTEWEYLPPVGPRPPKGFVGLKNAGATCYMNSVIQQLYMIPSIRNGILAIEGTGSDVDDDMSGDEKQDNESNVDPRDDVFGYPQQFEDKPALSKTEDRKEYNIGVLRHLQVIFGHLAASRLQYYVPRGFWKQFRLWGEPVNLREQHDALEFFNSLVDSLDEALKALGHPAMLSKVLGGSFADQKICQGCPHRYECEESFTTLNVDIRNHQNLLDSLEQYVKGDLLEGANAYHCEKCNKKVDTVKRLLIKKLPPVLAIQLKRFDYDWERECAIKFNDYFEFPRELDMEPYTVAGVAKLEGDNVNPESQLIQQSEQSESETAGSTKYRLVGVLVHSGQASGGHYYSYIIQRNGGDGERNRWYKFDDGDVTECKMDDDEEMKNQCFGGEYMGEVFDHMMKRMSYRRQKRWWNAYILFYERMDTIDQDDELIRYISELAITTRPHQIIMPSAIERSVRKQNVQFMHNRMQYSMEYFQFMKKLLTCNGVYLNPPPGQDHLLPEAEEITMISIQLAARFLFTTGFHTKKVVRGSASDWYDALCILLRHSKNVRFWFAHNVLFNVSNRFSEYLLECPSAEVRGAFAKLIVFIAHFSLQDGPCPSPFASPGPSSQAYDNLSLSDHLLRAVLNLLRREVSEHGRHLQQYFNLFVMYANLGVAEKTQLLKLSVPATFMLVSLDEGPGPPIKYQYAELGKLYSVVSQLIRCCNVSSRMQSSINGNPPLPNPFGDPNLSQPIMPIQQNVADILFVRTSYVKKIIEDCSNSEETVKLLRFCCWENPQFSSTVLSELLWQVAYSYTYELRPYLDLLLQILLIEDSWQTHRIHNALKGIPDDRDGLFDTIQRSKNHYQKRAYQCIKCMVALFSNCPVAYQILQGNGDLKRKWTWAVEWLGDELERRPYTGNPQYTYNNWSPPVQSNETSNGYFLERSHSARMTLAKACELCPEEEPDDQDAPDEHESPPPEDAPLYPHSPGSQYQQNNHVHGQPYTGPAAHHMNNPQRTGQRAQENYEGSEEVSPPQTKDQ

With `O=C(CCl)NC1CCC(C(F)(F)F)CC1` (stereo not given), the “log2 ratio of Biotin-Ahx-Ub-VS probe labelling” value (“log2 ratio” below) with USP42 was 0.589; with USP46, -0.0439; in the test with USP47, -0.0726; with USP48, -0.174; in the test with USP5, -0.36; with USP54, 0.0395. The “log2 ratio” value with USP7 was -0.303; with USP8, -0.0509; in the test with USP9X, -0.178; in the test with UniProt O00487, -0.185.

As for `O=C(CCl)N(Cc1ccsc1)C1CC1`, the “log2 ratio” value in the test with USP42 is -0.0609; with USP46 it was 0.201; with USP47 it was -0.631; with USP48, -1.14 (active); with USP5, 0.243; with USP54, 0.171. Besides, the “log2 ratio” value is -1.25 (active) with USP7, 0.0752 in the test with USP8, -0.139 with USP9X and 0.0101 in the test with UniProt O00487.

In the case of `CC(=O)Nc1ccc(NC(=O)CCl)cc1`, the “log2 ratio” value is 0.329 with USP42; -0.0429 with USP46; -0.31 in the test with USP47; -0.256 with USP48; -0.0185 with USP5; 0.408 in the test with USP54. Moreover, the “log2 ratio” value in the test with USP7 was -0.267; in the test with USP8 it was -0.236; in the test with USP9X it was -0.118; with UniProt O00487 it was -0.167.

The values are drawn from the supplement of paper PMC11732987, “Enantioselective OTUD7B fragment discovery through chemoproteomics screening and high-throughput optimisation” (Communications Chemistry, 2025).
